Data on ten compounds can be found in PubChem BioAssay (EPA / NIEHS).

“And” between values parts separate entries of the source, which are not always exact repeats. Identical values can stand only once. Results filed as inconclusive are left out. More than one record can exist for a structure, and the calls need not agree. The source made the active and inactive calls. The calls were made as follows, unless noted: active = hit-call score of the fitted dose curve at least 0.9, where 1 is the maximum; inconclusive = response in the unintended direction; inactive = score below 0.9.

Usually AC50 stands for the midpoint of the concentration-response curve, whichever way the signal moves.

Sequence of zebrafish Thyroid Hormone Receptor alpha (TRa), thraa (gene 30670) (Q98867 whole entry, looked up, the tested form may be a part): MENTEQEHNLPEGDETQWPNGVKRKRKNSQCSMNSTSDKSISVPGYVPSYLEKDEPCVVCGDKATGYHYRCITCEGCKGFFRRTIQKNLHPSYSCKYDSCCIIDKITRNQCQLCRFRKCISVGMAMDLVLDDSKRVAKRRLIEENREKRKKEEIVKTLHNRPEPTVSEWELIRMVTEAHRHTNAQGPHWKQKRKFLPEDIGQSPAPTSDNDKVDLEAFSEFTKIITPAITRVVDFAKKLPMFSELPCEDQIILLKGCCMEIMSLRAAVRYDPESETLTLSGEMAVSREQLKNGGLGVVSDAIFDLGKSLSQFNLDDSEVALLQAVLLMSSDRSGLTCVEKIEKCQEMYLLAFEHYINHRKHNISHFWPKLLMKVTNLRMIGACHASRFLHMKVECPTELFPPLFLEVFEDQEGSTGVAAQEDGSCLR
Sequence of human Thyroid hormone Receptor alpha (TRa), THRA (gene 7067) (P10827 whole entry, looked up, the tested form may be a part): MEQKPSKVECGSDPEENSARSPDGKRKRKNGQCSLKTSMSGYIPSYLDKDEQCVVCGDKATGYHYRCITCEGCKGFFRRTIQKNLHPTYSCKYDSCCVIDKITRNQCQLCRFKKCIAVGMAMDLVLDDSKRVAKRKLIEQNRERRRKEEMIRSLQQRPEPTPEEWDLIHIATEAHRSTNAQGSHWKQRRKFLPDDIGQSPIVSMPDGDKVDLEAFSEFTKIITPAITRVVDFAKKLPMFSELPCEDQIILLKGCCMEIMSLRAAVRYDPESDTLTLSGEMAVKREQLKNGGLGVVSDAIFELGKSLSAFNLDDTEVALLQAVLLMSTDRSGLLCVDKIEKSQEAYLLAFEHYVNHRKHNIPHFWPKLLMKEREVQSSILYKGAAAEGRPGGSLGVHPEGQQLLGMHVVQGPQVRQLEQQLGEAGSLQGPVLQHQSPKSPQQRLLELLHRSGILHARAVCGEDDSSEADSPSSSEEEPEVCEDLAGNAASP
Sequence of frog Thyroid hormone Receptor alpha (TRa), thra-a (gene 397942) (P15204 whole entry, looked up, the tested form may be a part): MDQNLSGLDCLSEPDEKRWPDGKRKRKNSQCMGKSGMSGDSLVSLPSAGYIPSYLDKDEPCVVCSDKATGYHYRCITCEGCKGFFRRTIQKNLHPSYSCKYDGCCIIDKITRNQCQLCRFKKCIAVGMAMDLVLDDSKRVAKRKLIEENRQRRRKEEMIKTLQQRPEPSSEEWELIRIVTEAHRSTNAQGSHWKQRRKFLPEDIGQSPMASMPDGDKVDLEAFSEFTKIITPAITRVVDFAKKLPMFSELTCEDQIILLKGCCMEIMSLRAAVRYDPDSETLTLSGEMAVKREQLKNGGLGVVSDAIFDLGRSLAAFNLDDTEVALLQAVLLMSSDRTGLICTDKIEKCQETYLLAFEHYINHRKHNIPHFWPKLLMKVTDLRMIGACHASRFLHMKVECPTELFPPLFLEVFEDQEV

One test addresses zebrafish Thyroid Hormone Receptor alpha (TRa), thraa (gene 30670) (UniProt Q98867). In words: ATG_zfTRa_XSP2: Attagene TRANS-FACTORIAL Multi-Species (XSP1) HepG2 Assay for zebrafish Thyroid Hormone Receptor alpha (TRa) (AID 2283832).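 Also: actives raise zebrafish TRa-Gal4 reporter transcript above DMSO baseline.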 Put shortly: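 Chimeric receptor-Gal4 activity was assessed in transfected human liver HepG2 cells 24 h after dosing, using reporter transcript levels detected by RT-PCR and capillary electrophoresis. DMSO served as baseline.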
Turning to `CCCOC(=O)c1ccc(O)cc1`, the compound was classed as inactive.

Regarding `CCC(C)(C)C1CCC(O)CC1` (centres undefined), the compound was classed as inactive.

In the case of `Oc1cc2ccccc2c2ccccc12`, the AC50 is 10.6 µM (active) and the result was inactive.

As for `CCC(=C(c1ccc(O)cc1)c1ccc(OCCN(C)C)cc1)c1ccccc1`, the AC50 was 11.6 µM (active) and the call was inactive.

As to `O=c1c(-c2ccc(O)cc2)coc2cc(O)ccc12`, the compound was classed as inactive.

Regarding `O=C(O)Cc1cc(I)c(Oc2cc(I)c(O)c(I)c2)c(I)c1`, the AC50 was 123 nM (active) and 54.3 nM (active).

The test system of a further test is zebrafish Peroxisome Proliferator-activated Receptor gamma (PPARg), gene 557037. Put plainly: ATG_zfPPARg_XSP2: Attagene TRANS-FACTORIAL Multi-Species (XSP2) HepG2 Assay for zebrafish Peroxisome Proliferator-activated Receptor gamma (PPARg) (AID 2283833).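 Also: actives increase reporter signal over DMSO so AC50 reflects activation.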 Summed up: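 Transfect HepG2 with multiplexed GAL4-UAS reporter constructs; dose chemical 24 h; isolate RNA, reverse-transcribe, PCR-amplify, label and digest reporter products; resolve by capillary electrophoresis. Activity taken as increase over DMSO.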
As to `Cc1oc(-c2ccccc2)nc1CCOc1ccc(C[C@H](Nc2ccccc2C(=O)c2ccccc2)C(=O)O)cc1`, the compound was classed as inactive.

Regarding `CCCOC(=O)c1ccc(O)cc1`, the compound was classed as inactive.

As for `c1ccc2c(c1)ccc1ccccc12`, the result was inactive.

On to `C#C[C@]1(O)CC[C@H]2[C@@H]3CCC4=CC(=O)CC[C@@H]4[C@H]3CC[C@@]21C`, for which the result was inactive.

Take `CCC(=C(c1ccc(O)cc1)c1ccc(OCCN(C)C)cc1)c1ccccc1`: the call was inactive.

With `O=c1c(-c2ccc(O)cc2)coc2cc(O)ccc12`, the compound was classed as inactive.

For the compound `O=C(O)Cc1cc(I)c(Oc2cc(I)c(O)c(I)c2)c(I)c1`, the outcome was inactive.

The subject of a further test is turtle Thyroid Hormone Receptor, alpha (TRa), gene 101949057. In words: ATG_trTRa_XSP2: Attagene TRANS-FACTORIAL Multi-Species (XSP1) HepG2 Assay for turtle Thyroid Hormone Receptor, alpha (TRa) (AID 2283834).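 Also: hits raise reporter mRNA over the DMSO baseline so AC50 marks activators.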 Summed up:
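Readout: reporter mRNA induction, fluorescence after RT-PCR, HpaI digestion and capillary electrophoresis. Transiently transfected HepG2, exogenous NR-Gal4 chimera driving GAL4-UAS reporter, 24 h compound exposure. Activity fitted upward relative to DMSO baseline.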
On to `CCCOC(=O)c1ccc(O)cc1`, for which the compound was called inactive.

Regarding `CC[C@H](c1ccc(O)cc1)[C@@H](CC)c1ccc(O)cc1`, the compound was called inactive.

As for `CCC(C)(C)C1CCC(O)CC1` (centres undefined), the result was inactive.

With `Oc1cc2ccccc2c2ccccc12`, the AC50 was 10.6 µM (active) and the outcome was inactive.

Turning to `c1ccc2c(c1)ccc1ccccc12`, the call was inactive.

For the compound `C#C[C@]1(O)CC[C@H]2[C@@H]3CCC4=CC(=O)CC[C@@H]4[C@H]3CC[C@@]21C`, the result was inactive.

In the case of `CCC(=C(c1ccc(O)cc1)c1ccc(OCCN(C)C)cc1)c1ccccc1`, the compound was classed as inactive.

For `O=c1c(-c2ccc(O)cc2)coc2cc(O)ccc12`, the result was inactive.

In the case of `O=C(O)Cc1cc(I)c(Oc2cc(I)c(O)c(I)c2)c(I)c1`, the AC50 is 91.9 nM (active) and 48.7 nM (active).

System in another test: not listed separately
In words: ATG_M_61_XSP2: Attagene TRANS-FACTORIAL Multi-Species (XSP2) HepG2 Assay for M61 Transcription Factor (Internal Marker) (AID 2283835; active = hit-call score of the fitted dose curve at least 0.9, where 1 is the maximum; inactive = score below 0.9;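 also: active means a rise in signal above the DMSO baseline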). Put shortly:
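HepG2 cells transiently transfected with multiple GAL4-UAS reporter units; reporter mRNA measured 24 h after dosing by RT-PCR, fluorescent labelling and capillary electrophoresis. Medium contained 3 nM 6-alpha-fluorotestosterone and 1.5 nM norgestrel; internal marker, DMSO baseline.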
`Cc1oc(-c2ccccc2)nc1CCOc1ccc(C[C@H](Nc2ccccc2C(=O)c2ccccc2)C(=O)O)cc1`: the outcome was inactive.

Consider `CCCOC(=O)c1ccc(O)cc1`, for which the outcome was inactive.

`CC[C@H](c1ccc(O)cc1)[C@@H](CC)c1ccc(O)cc1`: the call was inactive.

Take `CCC(C)(C)C1CCC(O)CC1` (centres undefined): the outcome was inactive.

As to `c1ccc2c(c1)ccc1ccccc12`, the result was inactive.

In the case of `CCC(=C(c1ccc(O)cc1)c1ccc(OCCN(C)C)cc1)c1ccccc1`, the result was inactive.

Turning to `O=c1c(-c2ccc(O)cc2)coc2cc(O)ccc12`, the call was inactive.

For `O=C(O)Cc1cc(I)c(Oc2cc(I)c(O)c(I)c2)c(I)c1`, the call was inactive.

The next test deals with zebrafish Thyroid Hormone Receptor beta (TRb), thrb (gene 30607) (UniProt Q9PVE4). In words: ATG_zfTRb_XSP2: Attagene TRANS-FACTORIAL Multi-Species (XSP1) HepG2 Assay for zebrafish Thyroid Hormone Receptor beta (TRb) (AID 2283836).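 As to AC50: potency for induction of reporter signal above DMSO so agonist direction.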 Put shortly: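 Fluorescence of labelled reporter cDNA fragments, separated by capillary electrophoresis, gives mRNA induction from exogenous NR-Gal4 chimeras in transiently transfected HepG2 cells after 24 h dosing; 3 nM 6-alpha-fluorotestosterone and 1.5 nM norgestrel included in the run.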
Sequence of zebrafish Thyroid Hormone Receptor beta (TRb), thrb (gene 30607) (Q9PVE4 whole entry, looked up, the tested form may be a part): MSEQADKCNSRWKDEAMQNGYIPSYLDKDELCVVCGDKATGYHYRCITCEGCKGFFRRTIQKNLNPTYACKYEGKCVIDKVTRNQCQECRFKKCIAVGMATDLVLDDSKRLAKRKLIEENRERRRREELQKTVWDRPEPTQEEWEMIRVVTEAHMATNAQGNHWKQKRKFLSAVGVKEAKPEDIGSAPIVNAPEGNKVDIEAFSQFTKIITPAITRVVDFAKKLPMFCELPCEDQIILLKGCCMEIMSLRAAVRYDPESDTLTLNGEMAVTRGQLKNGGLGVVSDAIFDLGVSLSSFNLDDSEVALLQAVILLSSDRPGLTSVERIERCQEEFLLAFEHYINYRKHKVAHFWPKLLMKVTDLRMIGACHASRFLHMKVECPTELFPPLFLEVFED
Consider `Cc1oc(-c2ccccc2)nc1CCOc1ccc(C[C@H](Nc2ccccc2C(=O)c2ccccc2)C(=O)O)cc1`, for which the outcome was inactive.

As for `CCCOC(=O)c1ccc(O)cc1`, the compound was classed as inactive.

With `CC[C@H](c1ccc(O)cc1)[C@@H](CC)c1ccc(O)cc1`, the outcome was inactive.

With `CCC(C)(C)C1CCC(O)CC1` (centres undefined), the result was inactive.

Turning to `Oc1cc2ccccc2c2ccccc12`, the AC50 is 33.4 µM (active).

Consider `c1ccc2c(c1)ccc1ccccc12`, for which the outcome was inactive.

As to `C#C[C@]1(O)CC[C@H]2[C@@H]3CCC4=CC(=O)CC[C@@H]4[C@H]3CC[C@@]21C`, the compound was called inactive.

Take `CCC(=C(c1ccc(O)cc1)c1ccc(OCCN(C)C)cc1)c1ccccc1`: the compound was called inactive.

Take `O=c1c(-c2ccc(O)cc2)coc2cc(O)ccc12`: the compound was called inactive.

With `O=C(O)Cc1cc(I)c(Oc2cc(I)c(O)c(I)c2)c(I)c1`, the AC50 was 45.5 nM (active) and 14.4 nM (active).

System in a further test: not listed separately
In words: ATG_XTT_Cytotoxicity_XSP2: Cytotoxicity Assessment in the Attagene TRANS-FACTORIAL Multi-Species (XSP2) HepG2 Assay (AID 2283837). Summed up: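 HepG2 cells, transiently transfected with multiple reporter constructs, exposed to chemical for 24 h. Cell number assessed with XTT fluorescence read-out; loss of signal fitted relative to DMSO.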
Consider `CCCOC(=O)c1ccc(O)cc1`, for which the compound was called inactive.

Consider `Oc1cc2ccccc2c2ccccc12`, for which the AC50 was 15.7 µM (active).

With `c1ccc2c(c1)ccc1ccccc12`, the outcome was inactive.

For the compound `CCC(=C(c1ccc(O)cc1)c1ccc(OCCN(C)C)cc1)c1ccccc1`, the AC50 is 32.1 µM (active).

As for `O=c1c(-c2ccc(O)cc2)coc2cc(O)ccc12`, the result was inactive.

The next test concerns the target human Thyroid hormone Receptor alpha (TRa), THRA (gene 7067) (UniProt P10827). In words: ATG_hTRa_XSP2: Attagene TRANS-FACTORIAL Multi-Species (XSP2) HepG2 Assay for human Thyroid hormone Receptor alpha (TRa) (AID 2283838). Summed up:
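HepG2 cells transiently transfected with multiplexed GAL4-UAS reporter units and exogenous NR-GAL4 chimeras; 24 h chemical exposure with 3 nM 6-alpha-fluorotestosterone and 1.5 nM norgestrel present. Reporter mRNA measured by RT-PCR, FAM labelling, HpaI digestion, capillary electrophoresis; gain-of-signal versus DMSO.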
On to `CCCOC(=O)c1ccc(O)cc1`, for which the compound was classed as inactive.

As for `CCC(C)(C)C1CCC(O)CC1` (centres undefined), the compound was classed as inactive.

Take `Oc1cc2ccccc2c2ccccc12`: the AC50 is 33.4 µM (active).

As for `c1ccc2c(c1)ccc1ccccc12`, the call was inactive.

`O=c1c(-c2ccc(O)cc2)coc2cc(O)ccc12`: the compound was classed as inactive.

Regarding `O=C(O)Cc1cc(I)c(Oc2cc(I)c(O)c(I)c2)c(I)c1`, the AC50 was 75.3 nM (active) and 30.2 nM (active).

The next test addresses frog Thyroid hormone Receptor alpha (TRa), thra-a (gene 397942) (UniProt P15204). Put plainly: ATG_frTRa_XSP2: Attagene TRANS-FACTORIAL Multi-Species (XSP2) HepG2 Assay for frog Thyroid hormone Receptor alpha (TRa) (AID 2283839).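 As to AC50: AC50 reflects induction of frog TRa-driven reporter mRNA above DMSO baseline.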 Put shortly:
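Read-out: fluorescent reporter-transcript fragments resolved by capillary electrophoresis after RT-PCR and HpaI cut. Human HepG2 liver cells carry a transfected frog TRα-Gal4 chimera driving a UAS reporter; 24 h exposure, DMSO baseline, positive-direction fit.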
`CCCOC(=O)c1ccc(O)cc1`: the result was inactive.

Consider `CC[C@H](c1ccc(O)cc1)[C@@H](CC)c1ccc(O)cc1`, for which the outcome was inactive.

In the case of `CCC(C)(C)C1CCC(O)CC1` (centres undefined), the result was inactive.

For `Oc1cc2ccccc2c2ccccc12`, the AC50 was 33.4 µM (active) and the compound was called inactive.

Regarding `c1ccc2c(c1)ccc1ccccc12`, the result was inactive.

On to `C#C[C@]1(O)CC[C@H]2[C@@H]3CCC4=CC(=O)CC[C@@H]4[C@H]3CC[C@@]21C`, for which the outcome was inactive.

For the compound `CCC(=C(c1ccc(O)cc1)c1ccc(OCCN(C)C)cc1)c1ccccc1`, the outcome was inactive.

With `O=c1c(-c2ccc(O)cc2)coc2cc(O)ccc12`, the result was inactive.

As for `O=C(O)Cc1cc(I)c(Oc2cc(I)c(O)c(I)c2)c(I)c1`, the AC50 was 86.6 nM (active) and 15.1 nM (active).
